According to PubChem BioAssay (NCATS):
Results filed as inconclusive are left out. A call without a number means that no potency is given here. Calls of active or inactive are those of the source. Unless noted, calls come from the whole dose curve; as a rule, active = well fitted curve in the direction sought with a large enough effect; inconclusive = small, poorly fitted or top-dose-only effect, or another doubt; inactive = no such curve, though single readings can be large; an effect the other way counts as inactive or inconclusive.

Tests used:
[1] = molecular target: Alpha-galactosidase (Coffea arabica) (UniProt Q42656); assay: Counterscreen for Glucocerebrosidase Inhibitors: qHTS Assay for Coffee Bean alpha-Galactosidase at pH 4.5 (AID 957); note: series mostly up to about 77 µM
Procedure, shortened: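 Quantitative HTS of compounds (0.7 nM to 77 uM) against coffee bean alpha-galactosidase at pH 4.5, measuring 4-methylumbelliferone fluorescence released from 80 uM substrate.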

[2] = molecular target: Alpha-galactosidase (Coffea arabica) (UniProt Q42656); assay: Counterscreen for Glucocerebrosidase Inhibitors: qHTS Assay for Coffee Bean alpha-Galactosidase at pH 5.9 (AID 998)
Procedure, shortened: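 Enzyme 2 nM + cpd (0.7 nM–77 uM titration) + 4-MU-alpha-Gal 80 uM, pH 5.9 citrate/Tween-20, RT 20 min, NaOH/glycine stop pH 10, fluor 365/440. Normalized to no-enzyme and full-activity controls; Hill-fit AC50.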

[3] = Validation screen for inhibitors of Lassa infection (AID 463096; calls by dose curve; note: potency is the fitted concentration of half-maximal effect)
[4] = Inducers of the Endoplasmic Reticulum Stress Response (ERSR) in human glioma: Validation (AID 504836)
Procedure, shortened: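 Stably transfected U87-MG glioma cells carrying a GRP78-based luciferase sensor; 16 h compound incubation. Luminescence end-point read 10 min after Bright-Glo addition at room temperature.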

[5] = qHTS for Inhibitors of the Functional Ribonucleoprotein Complex (vRNP) of Lassa (LASV) Arenavirus: LASV Primary Screen - GLuc reporter signal (AID 1347082; calls by dose curve; tested in HEK293 reporter line; note: series mostly up to about 57 µM; nearly all actives have a fitted effect of over 60% in size)
[6] = qHTS for Inhibitors of the Functional Ribonucleoprotein Complex (vRNP) of Lassa (LASV) Arenavirus: Viability assay - alamar blue signal for LASV Primary Screen (AID 1347083; calls by dose curve; tested in HEK293 reporter line; note: series mostly up to about 57 µM; nearly all actives have a fitted effect of over 80% in size)
[7] = qHTS for Inhibitors of the Functional Ribonucleoprotein Complex (vRNP) of Lymphocytic Choriomeningitis Arenaviruses (LCMV): Viability assay - alamar blue signal for LCMV Primary Screen (AID 1347085; calls by dose curve; tested in HEK293 reporter line; note: series mostly up to about 57 µM; nearly all actives have a fitted effect of over 80% in size)
[8] = molecular target: Nucleoprotein (Lymphocytic choriomeningitis virus (strain Armstrong)) (UniProt P09992); assay: qHTS for Inhibitors of the Functional Ribonucleoprotein Complex (vRNP) of Lymphocytic Choriomeningitis Arenaviruses (LCMV): LCMV Primary Screen - GLuc reporter signal (AID 1347086; calls by dose curve; note: series mostly up to about 57 µM; nearly all actives have a fitted effect of over 70% in size)
Sequence of Nucleoprotein (Lymphocytic choriomeningitis virus (strain Armstrong)) (P09992 whole entry, looked up): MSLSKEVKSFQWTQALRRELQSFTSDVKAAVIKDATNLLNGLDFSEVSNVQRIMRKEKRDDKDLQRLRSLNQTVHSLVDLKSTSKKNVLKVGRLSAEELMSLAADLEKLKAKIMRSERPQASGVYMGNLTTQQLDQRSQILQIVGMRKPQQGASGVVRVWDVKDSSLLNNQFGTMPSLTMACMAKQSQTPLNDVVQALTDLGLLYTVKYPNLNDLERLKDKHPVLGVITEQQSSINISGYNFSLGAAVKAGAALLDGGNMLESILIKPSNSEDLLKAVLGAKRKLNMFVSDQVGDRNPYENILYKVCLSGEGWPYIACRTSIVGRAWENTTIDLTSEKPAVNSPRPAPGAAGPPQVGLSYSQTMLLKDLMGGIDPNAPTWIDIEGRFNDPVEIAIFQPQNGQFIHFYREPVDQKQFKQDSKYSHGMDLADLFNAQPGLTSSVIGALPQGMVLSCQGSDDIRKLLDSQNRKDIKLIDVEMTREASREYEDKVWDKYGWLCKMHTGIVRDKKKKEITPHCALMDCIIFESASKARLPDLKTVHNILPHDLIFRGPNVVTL

Sequence of Alpha-galactosidase (Coffea arabica) (Q42656 whole entry, looked up): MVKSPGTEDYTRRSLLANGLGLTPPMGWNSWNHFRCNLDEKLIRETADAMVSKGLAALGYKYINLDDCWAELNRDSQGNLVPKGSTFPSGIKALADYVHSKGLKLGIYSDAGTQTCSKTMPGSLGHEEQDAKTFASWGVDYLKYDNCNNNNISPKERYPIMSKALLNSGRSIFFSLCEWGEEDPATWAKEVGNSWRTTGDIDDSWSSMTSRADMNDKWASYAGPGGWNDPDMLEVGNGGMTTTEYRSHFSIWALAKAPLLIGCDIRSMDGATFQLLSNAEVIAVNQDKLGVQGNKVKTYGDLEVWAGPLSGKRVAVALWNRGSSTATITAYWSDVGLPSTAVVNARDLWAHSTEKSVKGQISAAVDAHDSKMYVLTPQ

Row | Structure (SMILES) | outcome [1] | outcome [2] | Potency [3] | outcome [4] | Potency [5] | Potency [6] | Potency [7] | Potency [8]
1 | CC(=O)N[C@@H](Cc1c[nH]c2ccccc12)C(=O)OCc1cc(C(F)(F)F)cc(C(F)(F)F)c1 | inactive | inactive | inactive | inactive | inactive | inactive | inactive | inactive
2 | NCCNS(=O)(=O)c1cccc2c(Cl)cccc12 | inactive | inactive | inactive | inactive | inactive | inactive | inactive | inactive
3 | NC(=O)CNCCC(c1ccccc1)c1ccccc1 | inactive | inactive | inactive | inactive | inactive | inactive | inactive | inactive
4 | CN[C@H](CC(=O)O)C(=O)O | inactive | inactive | inactive | inactive | inactive | inactive | inactive | inactive
5 | CCC(=O)N1CCN(C(=O)c2ccccc2)CC1 | inactive | inactive | inactive | inactive | inactive | inactive | inactive | inactive
6 | C[C@@H](NC(=O)/C(C#N)=C/c1ccc(O)c(O)c1)c1ccccc1 | inactive | inactive | inactive | inactive | inactive | inactive | inactive | inactive
7 | Nc1ccc(N2C(=O)c3ccccc3C2=O)c(Cl)c1 | inactive | inactive | inactive | inactive | inactive | inactive | inactive | inactive
8 | O=C(O)C1=CCNCC1 | inactive | inactive | inactive | inactive | inactive | inactive | inactive | inactive
9 | Cn1cnc2c(NCc3ccccc3)nc(NCCO)nc21 | inactive | inactive | inactive | inactive | inactive | inactive | inactive | inactive
10 | Clc1ccc(N2CCN(Cc3c[nH]c4ncccc34)CC2)cc1 | inactive | inactive | inactive | inactive | inactive | inactive | inactive | inactive
11 | CCCCN1CCC(n2c(=O)[nH]c3ccccc32)CC1 | inactive | inactive | inactive | inactive | inactive | inactive | inactive | inactive
12 | Ic1ccc(N2CCN(Cc3c[nH]c4ncccc34)CC2)cc1 | inactive | inactive | inactive | inactive | inactive | inactive | inactive | inactive
13 | O=C(O)c1ccccc1Nc1cccc(OCc2ccc3ccccc3n2)c1 | inactive | inactive | inactive | inactive | inactive | inactive | inactive | inactive
14 | O=[N+]([O-])c1cccc2cn[nH]c12 | inactive | inactive | inactive | inactive | inactive | inactive | inactive | inactive
15 | O=c1[nH]c2cc(Cl)ccc2c(O)c1-c1ccc(Oc2ccccc2)cc1 | inactive | inactive | inactive | inactive | inactive | inactive | inactive | inactive
16 | O=C(O)C1=CCCN(CCON=C(c2ccccc2)c2ccccc2)C1 | inactive | inactive | inactive | inactive | inactive | inactive | inactive | inactive
17 | O=C(N[C@@H](Cc1ccccc1)C(=O)CCl)OCc1ccccc1 | inactive | inactive | 6.31 µM (active) | inactive | inactive | inactive | inactive | inactive
18 | COc1ccccc1N1CCN(CCN2C(=O)CC3(CCCC3)CC2=O)CC1 | inactive | inactive | inactive | inactive | inactive | inactive | inactive | inactive
19 | O=C(O)/C(=C/c1c(C(=O)O)[nH]c2cc(Cl)cc(Cl)c12)c1ccccc1 | inactive | inactive | inactive | inactive | inactive | inactive | inactive | inactive
20 | CN(C)c1nc(N)c(C(=O)N=C(N)N)nc1Cl | inactive | inactive | inactive | inactive | inactive | inactive | inactive | inactive

Row | Structure (SMILES) | outcome [1] | outcome [2] | Potency [3] | outcome [4] | Potency [5] | Potency [6] | Potency [7] | Potency [8]
21 | CC[C@H](NC(=O)c1c(C)c(-c2ccccc2)nc2ccccc12)c1ccccc1 | inactive | inactive | inactive | – | inactive | inactive | inactive | inactive
22 | NC(N)=NC(N)=Nc1ccccc1 | inactive | inactive | inactive | – | inactive | inactive | inactive | inactive
23 | COc1cccc(C(=O)NCCN2CCN(c3ccc(Cl)cc3)CC2)c1 | inactive | inactive | inactive | inactive | inactive | inactive | inactive | inactive
24 | O=c1onc2n1-c1cc(Br)ccc1OC2 | inactive | inactive | inactive | inactive | inactive | inactive | inactive | inactive
25 | CC(=O)NNC(=O)N1Cc2ccccc2Oc2ccc(Cl)cc21 | inactive | inactive | inactive | inactive | inactive | inactive | inactive | inactive
26 | N=C(N)SCCN | inactive | inactive | inactive | inactive | inactive | inactive | inactive | inactive
27 | CCn1c(=O)[nH]c2cc(Cl)c(Cl)cc21 | inactive | inactive | inactive | inactive | inactive | inactive | inactive | inactive
28 | COc1cc(CC(=O)O)ccc1O | inactive | inactive | inactive | inactive | inactive | inactive | inactive | inactive
29 | O=c1[nH]c2cc(C(F)(F)F)ccc2n1-c1cc(C(F)(F)F)ccc1O | inactive | inactive | inactive | inactive | inactive | inactive | inactive | inactive
30 | Fc1ccc(C(OCCCc2cnc[nH]2)c2ccc(F)cc2)cc1 | inactive | inactive | inactive | inactive | inactive | inactive | inactive | inactive
31 | Cn1c(=O)c2[nH]c(C3CCCC3)nc2n(C)c1=O | inactive | inactive | inactive | inactive | inactive | inactive | inactive | inactive
32 | N[C@@H](Cc1c[nH]c2ccccc12)C(=O)O | inactive | inactive | inactive | inactive | inactive | inactive | inactive | inactive
33 | COc1ccc(-c2ccc(N)[n+](CCCC(=O)O)n2)cc1 | inactive | inactive | inactive | inactive | inactive | inactive | inactive | inactive
34 | COC(=O)c1c(C)[nH]c(C)c1C(=O)c1ccccc1Cc1ccccc1 | inactive | inactive | inactive | inactive | inactive | inactive | inactive | inactive
35 | NCCSSCCN | inactive | inactive | inactive | inactive | inactive | inactive | inactive | inactive
36 | Oc1cc2c(cc1O)CN(C(=S)NCCc1ccc(Cl)cc1)CCC2 | inactive | inactive | inactive | inactive | inactive | inactive | inactive | inactive
37 | N[C@@H](CS(=O)O)C(=O)O | inactive | inactive | inactive | – | inactive | inactive | inactive | inactive
38 | CN1CCc2ccccc2Cc2[nH]c3ccccc3c2CC1 | inactive | inactive | inactive | – | inactive | inactive | inactive | inactive
39 | NCCCCCCCCCCN | inactive | inactive | inactive | – | inactive | inactive | inactive | inactive
40 | O=C1NC(c2cccc([N+](=O)[O-])c2)=CCN1c1ccccc1O | inactive | inactive | inactive | inactive | inactive | inactive | inactive | inactive

Row | Structure (SMILES) | outcome [1] | outcome [2] | Potency [3] | outcome [4] | Potency [5] | Potency [6] | Potency [7] | Potency [8]
41 | CCCn1c(=O)c2[nH]c(C3CCCC3)nc2n(CCC)c1=O | inactive | inactive | inactive | inactive | inactive | inactive | inactive | inactive
42 | CCCOC(=O)c1c(-c2ccccc2)nc(CC)c(C(=O)SCC)c1CCC | inactive | inactive | inactive | inactive | inactive | inactive | inactive | inactive
43 | CCCCCCC/C=C\CCCCCCCCC(=O)O | inactive | inactive | inactive | inactive | inactive | inactive | inactive | inactive
44 | N=C(N)SCCc1cnc[nH]1 | inactive | inactive | inactive | inactive | inactive | inactive | inactive | inactive
45 | O=C(O)c1ccccc1Nc1ccccc1 | inactive | inactive | inactive | inactive | inactive | inactive | inactive | inactive
46 | Cn1c(=O)c2[nH]c(-c3ccc(S(=O)(=O)O)cc3)nc2n(C)c1=O | inactive | inactive | inactive | inactive | inactive | inactive | inactive | inactive
47 | COc1cc(/C=C(\C#N)C(=O)c2ccc(O)c(O)c2)cc(I)c1O | inactive | inactive | inactive | inactive | inactive | inactive | inactive | inactive
48 | O=C(c1cc(O)c(O)c([N+](=O)[O-])c1)c1ccccc1F | inactive | inactive | inactive | inactive | inactive | inactive | inactive | inactive
49 | COc1ccc2c(c1)c(CC(=O)O)c(C)n2C(=O)c1ccccc1 | inactive | inactive | inactive | – | inactive | inactive | inactive | inactive
50 | Cc1ccc([N+](=O)[O-])cc1S(=O)(=O)N(C)C | inactive | inactive | inactive | inactive | inactive | inactive | inactive | inactive
51 | CC(C)NC[C@H](O)c1ccc(O)c(O)c1 | inactive | inactive | inactive | – | inactive | inactive | inactive | inactive
52 | CC(C)(CO)Cc1cc(C(C)(C)C)c(O)c(C(C)(C)C)c1 | inactive | inactive | inactive | inactive | inactive | inactive | inactive | inactive
53 | O=C(O)C1=CCCNC1 | inactive | inactive | inactive | inactive | inactive | inactive | inactive | inactive
54 | C[C@H](NC(=O)/C(C#N)=C/c1ccc(O)c(O)c1)c1ccccc1 | inactive | inactive | inactive | inactive | inactive | inactive | inactive | inactive
55 | C[C@@H]1C(=O)NC2=Nc3cccc(Cl)c3CN21 | inactive | inactive | inactive | inactive | inactive | inactive | inactive | inactive
56 | CCSC(=N)N | inactive | inactive | inactive | inactive | inactive | inactive | inactive | inactive
57 | CNc1cc(NS(=O)(=O)c2ccc(N)cc2)nc(NC)n1 | inactive | inactive | inactive | inactive | inactive | inactive | inactive | inactive
58 | Cc1cccc(C(=O)NCN2CCN(c3ccccc3C#N)CC2)c1 | inactive | inactive | inactive | inactive | inactive | inactive | inactive | inactive
